From PubChem BioAssay (NCATS) come the findings set out here.

Records with an inconclusive call do not appear. Activity calls are given as the source filed them. Calls come from the whole dose curve; as a rule, active = well fitted curve in the direction sought with a large enough effect; inconclusive = small, poorly fitted or top-dose-only effect, or another doubt; inactive = no such curve, though single readings can be large; an effect the other way counts as inactive or inconclusive.

Assay [1] is described as follows: HPAF-II Cancer Cell Toxicity qHTS against the NCATS CANVASS Library (AID 1347346). Note: nearly all actives have a fitted effect of over 55% in size. Note: potency is the fitted concentration of half-maximal effect. In outline:
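Cytotoxicity in HPAF-II pancreatic cancer cells: 72 h treatment across 11 concentrations, ATP-based CellTiter-Glo luminescence endpoint.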

Assay [2] is described as follows: UWB1.289 Cancer Cell Toxicity qHTS against the NCATS CANVASS Library (AID 1347347). Note: nearly all actives have a fitted effect of over 60% in size. In short, it runs like this: (§1)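 1000 cells/well; 4 h settle; 11-pnt titration; 72 h, 37 degrees C, 5% CO2; CellTiter-Glo, 15min RT; luminescence read.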
A general note: Quantitative high-throughput screening tests each substance at several concentrations.

Assay [3] is described as follows: Panc-1005 Cancer Cell Toxicity qHTS against the NCATS CANVASS Library (AID 1347349). Note: series mostly up to about 38 µM; nearly all actives have a fitted effect of over 60% in size. In outline: as §1
The nature of assay [4]: COV-362 Cancer Cell Toxicity qHTS against the NCATS CANVASS Library (AID 1347352). Note: series mostly up to about 38 µM. In short, it runs like this:
(§2)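 qHTS cytotoxicity: compounds tested in 11 concentrations on 1000 seeded cells per well over 72 h; bortezomib served as control; signal from CellTiter-Glo luminescence.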

Assay [5] can be described thus: UWB1.289-WTBRCA1 Cancer Cell Toxicity qHTS against the NCATS CANVASS Library (AID 1347354). In short, it runs like this: as §2
Assay [6] in a line: qHTS for Hypoxia signaling pathway (HIF-1) agonists against the NCATS CANVASS Library (AID 1347375). In outline:
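Inducers of HIF-1 signaling were detected in ME-180 cells bearing an HRE-driven beta-lactamase reporter after 17 h compound exposure. Activity came from CCF4-AM FRET emission ratio (460/530 nm) in qHTS format.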

Assay [7] in a line: qHTS for Antimalaria activity screened against the NCATS CANVASS Library (AID 1347380). Note: nearly all actives have a fitted effect of over 40% in size. Note: potency is the fitted concentration of half-maximal effect. In short, it runs like this: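 Growth inhibition of asexual erythrocytic P. falciparum Dd2 was quantified by SYBR Green DNA staining. Cultures grew 72 h with compound (11-point series) in hypoxic gas at 37C; lysis and staining lasted 18 h.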
A short description of assay [8]: qHTS assay for small molecule disruptors of mitochondrial membrane potential screened against the NCATS CANVASS Library (AID 1347389). Note: nearly all actives have a fitted effect of over 60% in size. Note: potency is the fitted concentration of half-maximal effect. In short, it runs like this:
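Compounds tested in 11-point qHTS series on HepG2 cells for 1 hr; membrane-potential dye added for 30 min at 37C. Lower red-to-green ratio indicates loss of potential.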

Assay [9] has as its system Zika virus NS2B-NS3 protease (linked construct). In words: Primary screen NINDS Rhodamine qHTS for Zika virus inhibitors (AID 1347160). Note: potency is the fitted concentration of half-maximal effect; nearly all actives have a fitted effect of over 55% in size. In short, it runs like this: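 Purified NS2B-NS3 protease with the NS2B hydrophilic domain joined by a flexible linker (25 nM) in 10 mM Tris-HCl pH 8.0, 0.01% Tween 20, preincubated 15 min at RT with compound; Rhodamine110 peptide substrate 1.5 µM; fluorescence change over 15 min; 4-parameter Hill fit.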

For `CC(=O)N[C@H](C)c1nc(/C=C/C=C/C(=O)CC2CC(=O)CC[C@]2(C)O)cs1` (some centres not stated), the Potency entry in assay [1], in assay [2], in assay [3], in assay [4], in assay [5] and in assay [7] was “inactive” throughout. Moreover, the Potency entry in [8] was “inactive”. In addition, the outcome in assay [6] was inactive.

Take `CC(C)=CCC/C(C)=C/Cc1cc([C@@H]2CC(=O)c3c(cc(O)c(CC=C(C)C)c3O)O2)ccc1O`: the Potency is 6.97 µM (active) in assay [9] and 16.7 µM (active) in assay [7]. Besides, in assay [5], the Potency entry is “inactive”.

Turning to `C[C@@]1(CCC(=O)Nc2c(O)ccc(C(=O)O)c2O)C(=O)C=C[C@]23C[C@H]4C[C@H](O[C@@]4(C)C2)C31` (some centres not stated), the Potency result in [2], in assay [3], in assay [4] and in [5] was “inactive” each time. The molecule was called inactive in assay [6].

In the case of `COc1c(O)cc(O)c2c(=O)cc(-c3ccccc3)oc12`, the Potency entry in assay [1], in [3], in assay [5] and in assay [7] was “inactive” throughout. The outcome in assay [6] was inactive.

Turning to `C/C=C(/CO)C(=O)O[C@@H]1[C@H](O)[C@@H](C(=O)OC)O[C@@H]2C[C@H]3OC(n4cnc5c(N)ncnc54)[C@H](OC)[C@H]3O[C@@]12O` (some centres not stated), the Potency entry in assay [2], in assay [4], in assay [7] and in assay [8] was “inactive” in each case.

Regarding `O=c1cc(-c2ccc(O)cc2)oc2cc(O)c([C@@H]3OC(CO)[C@H](O)[C@@H](O)[C@H]3O)c(O)c12` (some centres not stated), the Potency result in assay [2], in [4], in [5], in assay [7] and in assay [8] was “inactive” throughout.

With `CC1=C(C)C(=O)OC(C(C)C2(O)CCC3C4C5OC5C5(O)CC=CC(=O)C5(C)C4CCC32C)C1` (configuration not stated), the Potency entry in assay [1] and in assay [8] was “inactive” each time. In [6], the result was inactive.

For `O=C1CC(c2ccc(O)cc2)Oc2cc(O)ccc21` (configuration not stated), the Potency entry in [1], in [3], in [4], in assay [5] and in assay [7] was “inactive” throughout. For the same molecule, the call in assay [6] was inactive. In addition, in assay [8], the Potency is 7.41 µM (active).

For `C=C1C[C@]23C=CC(=O)[C@@](C)(CCCC(C)C(=O)N[C@@H](CO)C(=O)O)[C@@H]2C[C@@H]1CC3` (some centres not stated), the Potency result in assay [1], in assay [2], in assay [3], in [4], in [5] and in [7] was “inactive” each time. In assay [8], the Potency result was “inactive”.

Turning to `C[C@@]12CCC[C@@](C)(C(=O)OP(=O)(O)OC[C@H]3O[C@@H](n4cnc5c(N)ncnc54)[C@H](O)[C@@H]3O)[C@H]1C[C@@H](O)[C@@]13C[C@@H](CC[C@@H]21)[C@](C)(O)C3`, the Potency in assay [1] was 4.73 µM (active). The Potency result in [2], in assay [4], in [7] and in assay [8] was “inactive” each time.
